Measured values as given in PubChem BioAssay AID802 (Columbia University Molecular Screening Center, 2007).
Screen size: about 95,000 compounds; about 460 (0.48%) were called active. The sample holds actives, similar compounds and a random draw of the others, so the mix is not that of the screen. A number with no mark means an inactive call.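 How the source made its calls: active means inhibition above the batch mean plus 3 SD, with images confirmed as a hit by eye (cut at about 37% in these data); inconclusive means inhibition above that limit but hit not confirmed in images; inactive means inhibition not above that limit.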

Assay: inhibitors of TNFa-induced VCAM1 expression, primary screen, imaging, HUVEC, TNFa stimulus, immunofluorescence (AID 802);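 further: 0% = TNF-stimulated DMSO wells and 100% = unstimulated control wells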
Settings: HUVEC TNFa-induced VCAM-1 immunofluorescence, high-content imaging; at 2 µM; active compounds read high

Q: Which inhibition does the source give for `Cc1ccccc1CS(=O)(=O)CC1(O)CCN(C(=O)c2cccc(C(F)(F)F)c2)CC1` here?
A: The inhibition was -2%.

Q: With `S=c1nccc(-c2cc(Cl)sc2Cl)[nH]1` as the compound, how does the inhibition read?
A: The inhibition was 2%.

Q: For `O=C1CSC(c2cccc(F)c2)N1c1ccc(O)cc1` (stereo unspecified), which inhibition is on record?
A: Its inhibition is -1.8%.

Q: With `CCOc1cccc(C(=O)Nc2nnc(-c3cccs3)s2)c1` as the compound, how does the inhibition read?
A: Its inhibition is -0.3%.

Q: Which inhibition does the source give for `O=C(Nc1ccccc1)c1ccc2nsnc2c1` here?
A: The inhibition was -11.1%.

Q: Which inhibition does the source give for `Cc1cccc(N2CCN(S(=O)(=O)c3ccc4[nH]c(=O)c(=O)[nH]c4c3)CC2C)c1` (stereo unspecified) here?
A: The inhibition was 3.1%.

Q: With `Cc1ccc(F)cc1NC(=O)c1ccc2c(c1)OCO2` as the compound, how does the inhibition read?
A: Its inhibition is 96.8% (active).

Q: Which inhibition does the source give for `CCCOC(=O)c1[nH]c2c(c1C)C(=O)CC(c1cccs1)C2` (stereo unspecified) here?
A: Its inhibition is 65% (active).

Q: For `Cc1nnc(SCc2nc3ccccc3nc2C)s1`, which inhibition is on record?
A: Its inhibition is -5.5%.

Q: For `Cc1ccc(C2(C(F)(F)F)N=C3Sc4cc(C)cc(C)c4N3C(=O)N2)cc1` (stereo unspecified), which inhibition is on record?
A: Its inhibition is 7.1%.

Q: With `CC1CCN(S(=O)(=O)c2ccc(S(=O)(=O)NCc3ccco3)cc2)CC1` as the compound, how does the inhibition read?
A: Its inhibition is -20.1%.

Q: With `O=[N+]([O-])c1ccc(NCCCN2CCOCC2)c(Cl)c1` as the compound, how does the inhibition read?
A: The inhibition was -2.6%.

Q: Which inhibition does the source give for `O=C(Nc1ccc(Cl)cc1)c1ccsn1` here?
A: Its inhibition is -10%.

Q: Which inhibition does the source give for `COc1cc(CC(=O)NCc2cccs2)cc(OC)c1OC` here?
A: Its inhibition is 4.1%.

Q: Which inhibition does the source give for `CC1(C)CC(CC(=O)O)C(=O)O1` (stereo unspecified) here?
A: The inhibition was 20.1%.

Q: Which inhibition does the source give for `COc1ccc(C(C(=O)NCc2ccccc2)N(Cc2cccs2)C(=O)c2cnccn2)cc1` (stereo unspecified) here?
A: The inhibition was 2.9%.

Q: With `Cc1cc(NC(=O)CSc2nc(C(C)C)nc3sc4c(c23)CCC(C)C4)no1` (stereo unspecified) as the compound, how does the inhibition read?
A: Its inhibition is 18.6%.

Q: With `COc1ccc(CC(=O)Nc2ccc(-c3nnc(-c4ccc(C)cc4)o3)cc2)cc1` as the compound, how does the inhibition read?
A: Its inhibition is -1.2%.

Q: With `Cc1nnsc1S(=O)(=O)Cc1ccccc1Cl` as the compound, how does the inhibition read?
A: Its inhibition is 1.2%.

Q: For `CN(CC#CCC(c1ccccc1)c1ccccc1)C(C)(C)C`, which inhibition is on record?
A: The inhibition was 5.2%.

Q: Which inhibition does the source give for `CCn1c(SCC(=O)Nc2ccc(S(=O)(=O)Nc3onc(C)c3C)cc2)nnc1-c1ccccc1` here?
A: Its inhibition is 6.4%.

Q: With `Cc1cc(C(=O)CSc2nc(N)cc(=O)[nH]2)c(C)n1CCc1ccc(Cl)cc1` as the compound, how does the inhibition read?
A: Its inhibition is 16.5%.

Q: For `CC(C)(C)c1cc2cccnc2n1Cc1ccccc1`, which inhibition is on record?
A: Its inhibition is 9.9%.

Q: Which inhibition does the source give for `CN(NC(=O)c1ccccc1)c1nc2ccccc2nc1C(F)(F)F` here?
A: Its inhibition is 11.7%.

Q: With `COc1ccc(NC(=O)/C(Cl)=C(/Cl)S(=O)Cc2ccc(C)cc2)cn1` (stereo unspecified) as the compound, how does the inhibition read?
A: Its inhibition is 90.4% (active).

Q: With `CC(CCc1ccccc1)NC(=O)c1ccc(Br)o1` (stereo unspecified) as the compound, how does the inhibition read?
A: The inhibition was 95.4% (active).

Q: Which inhibition does the source give for `Cc1cccc(-n2cnc(C(=O)Nc3cccnc3)c2)n1` here?
A: Its inhibition is -5.1%.

Q: Which inhibition does the source give for `CC(C)(C)OC(=O)c1c(N)n(CCCN2CCCC2=O)c2nc3ccccc3nc12` here?
A: The inhibition was -22.1%.

Q: For `Cc1cc2cc3c(cc2nc1SCC(=O)Nc1c(C)cccc1C)CCC3`, which inhibition is on record?
A: The inhibition was 6%.

Q: For `Cn1c(NN)nc2sc3c(c2c1=O)CCC3`, which inhibition is on record?
A: Its inhibition is 27.5%.

Q: For `Cc1cc(-c2ccccc2)nc(N2CCC(C(=O)NC34CC5CC(CC(C5)C3)C4)CC2)n1`, which inhibition is on record?
A: Its inhibition is -5.8%.
